Data reported in PubChem BioAssay (NCI).
Compounds without any hit were thinned out: in the full panel of roughly 83,000, 20% have a hit.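 Treatment: one concentration, 48 hours, 96-well format. Scoring: percent growth, with anything below 10 considered active.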 Unmarked numbers belong to inactive results. Active and inactive are the calls of the source.

Assays:
Assay in all cases: NCI-60 one-dose screen, 48 h (100 = growth as untreated, 0 = no growth, -100 = all killed)
Conditions in all cases: 10 µM unless noted
SR leukemia = tested on: SR leukemia
RPMI-8226 leukemia = tested on: RPMI-8226 leukemia
OVCAR-8 ovarian = tested on: OVCAR-8 ovarian
OVCAR-5 ovarian = tested on: OVCAR-5 ovarian
OVCAR-4 ovarian = tested on: OVCAR-4 ovarian
SK-OV-3 ovarian = tested on: SK-OV-3 ovarian
IGROV1 ovarian = tested on: IGROV1 ovarian
OVCAR-3 ovarian = tested on: OVCAR-3 ovarian
HS 578T breast = tested on: HS 578T breast
NCI/ADR-RES ovarian = tested on: NCI/ADR-RES ovarian

Row | SMILES | growth (SR leukemia) | growth (RPMI-8226 leukemia) | growth (OVCAR-8 ovarian) | growth (OVCAR-5 ovarian) | growth (OVCAR-4 ovarian) | growth (SK-OV-3 ovarian) | growth (IGROV1 ovarian) | growth (OVCAR-3 ovarian) | growth (HS 578T breast) | growth (NCI/ADR-RES ovarian)
1 | CCN(CC)CCOc1ccc(Nc2ncc3cc(-c4c(Cl)cccc4Cl)c(=O)n(CCOC)c3n2)cc1 | -30.8% (active) | 2.23% (active) | 9.23% (active) | 2.15% (active) | 35.3% | 2.93% (active) | -21.9% (active) | -22% (active) | 8.49% (active) | 6.66% (active)
2 | Nc1ncnc2c1N=C(c1ccc(F)cc1)CC(c1cccc(Nc3ccnc4cc(Cl)ccc34)c1)N2 (stereo unspecified) | 0.875% (active) | 25.9% | 82.2% | 107% | 76.3% | 98.9% | 74.3% | 88.9% | 68.3% | 78.2%
3 | O=S(=O)(NCCNc1nccc(-c2c(-c3ccc(F)c(O)c3)nc3sccn23)n1)c1ccc(Cl)cc1 | 9.79% (active) | -11.1% (active) | 22.3% | 93.1% | 32.5% | 39.3% | 30.3% | 45.4% | 31.4% | 28.5%
4 | COc1ccc(-c2nc(SCC(=O)Nc3nc4ccc(C)cc4s3)[nH]c(=O)c2C#N)cc1OC | 75.2% | 110% | 101% | 111% | 105% | 74.2% | 95.9% | 112% | 87.4% | 98.3%
5 | c1ccc(-c2ccc3c(c2)C2(CCNCC2)CN3)cc1 | 96% | 97.5% | 99.2% | 98.1% | 91.5% | 79.4% | 73% | 86.2% | 93.6% | 94.3%
6 | Clc1ccc2nn3c4ccccc4c(OCCN4CCOCC4)nc3c2c1 | 88.1% | 91.8% | 85% | 93.2% | 90% | 94.1% | 71% | 97.5% | 97.5% | 80.4%
7 | CN(C)CCC(CCN(C)C)(C(=O)O)c1ccccc1 | 110% | 99.8% | 102% | 99.2% | 105% | 102% | 93.7% | 113% | 111% | 112%
8 | Fc1ccc2[nH]cc(-c3nc(-c4c[nH]c5c(Cl)nccc45)cs3)c2c1 | 13.3% | 48.5% | 52% | 99.1% | 65.3% | 47.5% | 61.7% | 70.9% | 39% | 53.7%
9 | Nc1c(Br)cc2c(c1Br)Cc1cc([N+](=O)[O-])ccc1-2 | 64.3% | 91.3% | 95.4% | 112% | 85.4% | 92.2% | 135% | 111% | 104% | 104%
10 | CC(=O)N1N=C(c2ccc(Nc3nc(Nc4ccc(F)cc4)nc(Nc4ccc(F)cc4)n3)cc2)CC1c1ccc(N(C)C)cc1 (stereo unspecified) | -4.86% (active) | 4.52% (active) | 27.6% | 78.4% | 62.2% | 90.6% | 48% | 69.5% | 62.9% | 27.5%
11 | COc1cc(N2C(=O)[C@H](Cl)C2c2ccc(SC)cc2)cc(OC)c1OC (stereo partly specified) | 1.95% (active) | 3.63% (active) | 8.62% (active) | 70% | 48% | 20.4% | 27.8% | 3.77% (active) | 25.1% | -0.874% (active)
12 | C=C1CC[C@@H]2C(C)(C)[C@H](O)CC[C@@]2(C)[C@@H]1COc1ccc2ccc(=O)oc2c1 | 85.5% | 6.64% (active) | 17% | 109% | 50.8% | 104% | 60.7% | 46.8% | 69.8% | 5.04% (active)
13 | CCN1C2CCC1/C(=C\c1ccccc1)C(=O)/C2=C/c1ccccc1 | 27.3% | 38.2% | 22.5% | 88.3% | 46.1% | 78.5% | 49.9% | 13% |  | 15.1%
14 | Cc1nc(N/N=C/c2cn(-c3ccccc3)nc2-c2cc3ccccc3oc2=O)sc1N=Nc1ccccc1 | 29.9% | 89.3% | 103% | 104% | 85.4% | 109% | 89.1% | 92.1% | 90.2% | 88%
15 | N#Cc1c(-c2ccc(Cl)cc2)nc(NN=Cc2ccc[nH]2)nc1N1CCOCC1 | 31.2% | 6.36% (active) | 85.1% | 99.6% | 72.6% | 84.7% | 67.9% | 45.6% | 95% | 84.5%
16 | CC(=O)c1c(Nc2cccc(F)c2)[nH]c2c(Cl)cc(Cl)c(Cl)c2c1=O | 14.8% | -8.11% (active) | 7.74% (active) | 15.3% | 13.5% | 1.25% (active) | 17.9% | 14.8% | 4.68% (active) | 3.89% (active)
17 | COc1ccc2c(c1)CC[C@@H]1[C@@H]2CC[C@]2(C)c3c(cc(C#N)c4c3sc3ccccc34)C[C@@H]12 | 89.3% | 95.8% | 101% | 80.6% | 107% | 108% | 101% | 108% | 94.6% | 101%
18 | CNCC[C@H](Oc1cccc2ccccc12)c1cccs1 | 51.9% | 94.7% | 82.1% | 117% | 71.7% | 109% | 84.7% | 86.9% | 67.5% | 83.4%
19 | Clc1ccc(Nc2ncc(Cc3cccc(Cl)c3Cl)s2)cc1 | 102% | 89.4% | 98% | 85.8% | 94.8% | 102% | 93.3% | 100% | 102% | 93.3%
20 | O=CN1N=C(c2cccc(Nc3ccnc4cc(Cl)ccc34)c2)CC1c1ccc(Cl)cc1 (stereo unspecified) | 8.98% (active) | 32.9% | 43.7% | 58.7% | 57.5% | 24.1% | 38.7% | -17% (active) |  | 5.69% (active)
21 | CCCC(O)Cn1ncc(C(=O)OCC)c1NC(=O)NCc1cccc(C(F)(F)F)c1 (stereo unspecified) | 76.1% | 47.9% | 102% | 107% | 104% | 84.8% | 83.8% | 100% | 107% | 86.4%
22 | Cc1cccc(-c2nc(C(C)C)sc2-c2ccnc(NCCCNS(=O)(=O)c3ccc(Cl)cc3)c2)c1 | 54.6% | 69.2% | 81.4% | 95.3% | 82.8% | 72.9% | 70.5% | 76.8% | 82% | 58.9%
23 | COc1cc(OC)c2c(=O)c3c(CC=C(C)C)cc(OC)c(O)c3oc2c1 | 53.2% | 81.7% | 88.6% | 96.2% | 98.5% | 96.6% | 91.7% | 92.8% |  | 78.8%
24 | Cc1cc2oc(/C=C/c3ccccc3)cc(=O)c2c(C)c1Cl | 78.3% | 94% | 100% | 104% | 99% | 96.3% | 109% | 108% | 119% | 97.8%
25 | COc1cc2c(c(OC)c1OC)C(=O)CC(c1cccc(C(=O)Nc3ccccc3Br)c1)O2 (stereo unspecified) | 64% | 68.7% | 91.8% | 96.5% | 70.6% | 95.4% | 91.6% | 97.6% | 103% | 88.8%
26 | C=CN(C(=O)N1CCN(c2cc3c(cc2F)c(=O)c(C(=O)O)cn3C2CC2)CC1)c1nc(-c2ccc(Cl)cc2)cs1 | 33.2% | 15.9% | 67.3% | 85.7% | 78.4% | 74.7% | 21.4% | 53.9% |  | 90.6%
27 | c1ccc(-c2nc3ccccc3[nH]2)c(OCCCCCOc2ccccc2-c2nc3ccccc3[nH]2)c1 | 2.06% (active) | 23.8% | 64.3% | 92.2% | 58.9% | 169% | 70% | 59.7% | 89% | 63.9%
